Results taken from the supplement of paper PMC8728848.
The sample as a whole holds a higher share of the strongest signals than the screen did.

Assays:
Experiment in all cases: glycan array binding signal (z-score within array); higher = stronger binding
Details in all cases: glycan notation: IUPAC condensed, linker removed
[1] = target: GlcNAc(b1-3)Gal(b1-4)Glc
Procedure, shortened: (§1)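 The Consortium for Functional Glycomics database supplied 3228 glycan arrays, of which those lacking an available protein sequence were dropped. The binding signal, a within-array Z-score, was averaged across arrays of the same protein sequence and across linkers. Negative scores can be read as non-binding.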

[2] = target: GlcNAc(b1-3)Gal(b1-4)GlcNAc(b1-2)Man(a1-3)[GlcNAc(b1-3)Gal(b1-4)GlcNAc(b1-2)Man(a1-6)]Man(b1-4)GlcNAc(b1-4)[Fuc(a1-6)]GlcNAc
Procedure, shortened: as §1

[3] = target: GlcNAc(b1-3)Gal(b1-4)GlcNAc(b1-3)Gal(b1-4)GlcNAc
Procedure, shortened: as §1

[4] = target: GlcNAc(b1-3)Gal(b1-4)GlcNAc(b1-3)Gal(b1-4)GlcNAc(b1-2)Man(a1-3)[GlcNAc(b1-3)Gal(b1-4)GlcNAc(b1-3)Gal(b1-4)GlcNAc(b1-2)Man(a1-6)]Man(b1-4)GlcNAc(b1-4)GlcNAc
Procedure, shortened: as §1

[5] = target: GlcNAc(b1-3)Gal(b1-4)GlcNAc(b1-3)Gal(b1-4)GlcNAc(b1-2)Man(a1-3)[GlcNAc(b1-3)Gal(b1-4)GlcNAc(b1-3)Gal(b1-4)GlcNAc(b1-2)Man(a1-6)]Man(b1-4)GlcNAc(b1-4)[Fuc(a1-6)]GlcNAc
Procedure, shortened: as §1

[6] = target: GlcNAc(b1-3)Gal(b1-4)GlcNAc(b1-3)Gal(b1-4)GlcNAc(b1-2)[GlcNAc(b1-3)Gal(b1-4)GlcNAc(b1-3)Gal(b1-4)GlcNAc(b1-6)]Man(a1-6)[GlcNAc(b1-3)Gal(b1-4)GlcNAc(b1-3)Gal(b1-4)GlcNAc(b1-2)Man(a1-3)]Man(b1-4)GlcNAc(b1-4)[Fuc(a1-6)]GlcNAc
Procedure, shortened: as §1

[7] = target: GlcNAc(b1-3)Gal(b1-4)GlcNAc(b1-3)Gal(b1-4)GlcNAc(b1-3)Gal(b1-4)GlcNAc(b1-2)Man(a1-3)[GlcNAc(b1-3)Gal(b1-4)GlcNAc(b1-3)Gal(b1-4)GlcNAc(b1-3)Gal(b1-4)GlcNAc(b1-2)Man(a1-6)]Man(b1-4)GlcNAc(b1-4)GlcNAc
Procedure, shortened: as §1

[8] = target: GlcNAc(b1-3)Gal(b1-4)GlcNAc(b1-3)Gal(b1-4)GlcNAc(b1-3)Gal(b1-4)GlcNAc(b1-2)Man(a1-3)[GlcNAc(b1-3)Gal(b1-4)GlcNAc(b1-3)Gal(b1-4)GlcNAc(b1-3)Gal(b1-4)GlcNAc(b1-2)Man(a1-6)]Man(b1-4)GlcNAc(b1-4)[Fuc(a1-6)]GlcNAc
Procedure, shortened: as §1

[9] = target: GlcNAc(b1-3)Gal(b1-4)GlcNAc(b1-3)Gal(b1-4)GlcNAc(b1-3)Gal(b1-4)GlcNAc(b1-2)[GlcNAc(b1-3)Gal(b1-4)GlcNAc(b1-3)Gal(b1-4)GlcNAc(b1-3)Gal(b1-4)GlcNAc(b1-6)]Man(a1-6)[GlcNAc(b1-3)Gal(b1-4)GlcNAc(b1-3)Gal(b1-4)GlcNAc(b1-3)Gal(b1-4)GlcNAc(b1-2)Man(a1-3)]Man(b1-4)GlcNAc(b1-4)[Fuc(a1-6)]GlcNAc
Procedure, shortened: as §1

[10] = target: GlcNAc(b1-3)Gal(b1-4)GlcNAc(b1-3)Gal(b1-4)GlcNAc(b1-3)Gal(b1-4)GlcNAc(b1-3)Gal(b1-4)GlcNAc(b1-2)Man(a1-3)[GlcNAc(b1-3)Gal(b1-4)GlcNAc(b1-3)Gal(b1-4)GlcNAc(b1-3)Gal(b1-4)GlcNAc(b1-3)Gal(b1-4)GlcNAc(b1-2)Man(a1-6)]Man(b1-4)GlcNAc(b1-4)GlcNAc
Procedure, shortened: as §1

[11] = target: GlcNAc(b1-3)Gal(b1-4)GlcNAc(b1-3)Gal(b1-4)GlcNAc(b1-3)Gal(b1-4)GlcNAc(b1-3)Gal(b1-4)GlcNAc(b1-2)Man(a1-3)[GlcNAc(b1-3)Gal(b1-4)GlcNAc(b1-3)Gal(b1-4)GlcNAc(b1-3)Gal(b1-4)GlcNAc(b1-3)Gal(b1-4)GlcNAc(b1-2)Man(a1-6)]Man(b1-4)GlcNAc(b1-4)[Fuc(a1-6)]GlcNAc
Procedure, shortened: as §1

[12] = target: GlcNAc(b1-3)Gal(b1-4)GlcNAc(b1-3)Gal(b1-4)GlcNAc(b1-3)Gal(b1-4)GlcNAc(b1-3)Gal(b1-4)GlcNAc(b1-2)[GlcNAc(b1-3)Gal(b1-4)GlcNAc(b1-3)Gal(b1-4)GlcNAc(b1-3)Gal(b1-4)GlcNAc(b1-3)Gal(b1-4)GlcNAc(b1-6)]Man(a1-6)[GlcNAc(b1-3)Gal(b1-4)GlcNAc(b1-3)Gal(b1-4)GlcNAc(b1-3)Gal(b1-4)GlcNAc(b1-3)Gal(b1-4)GlcNAc(b1-2)Man(a1-3)]Man(b1-4)GlcNAc(b1-4)[Fuc(a1-6)]GlcNAc
Procedure, shortened: as §1

[13] = target: GlcNAc(b1-3)Gal(b1-4)GlcNAc(b1-6)[GlcNAc(b1-3)Gal(b1-3)]GalNAc
Procedure, shortened: as §1

[14] = target: GlcNAc(b1-3)[GlcNAc(b1-6)]GalNAc
Procedure, shortened: as §1

[15] = target: GlcNAc(b1-4)GlcNAc(b1-4)GlcNAc(b1-4)GlcNAc(b1-4)GlcNAc(b1-4)GlcNAc
Procedure, shortened: as §1

[16] = target: GlcNAc(b1-6)Gal(b1-4)GlcNAc
Procedure, shortened: as §1

[17] = target: Kdn(a2-3)Gal(b1-4)[Fuc(a1-3)]GlcNAc
Procedure, shortened: as §1

[18] = target: Neu5Ac(a2-3)Gal
Procedure, shortened: as §1

[19] = target: Neu5Ac(a2-3)Gal(b1-4)GlcNAc(b1-2)Man
Procedure, shortened: as §1

[20] = target: Neu5Ac(a2-3)Gal(b1-4)GlcNAc(b1-2)[Neu5Ac(a2-3)Gal(b1-4)GlcNAc(b1-4)]Man(a1-3)[GlcNAc(b1-4)][Neu5Ac(a2-3)Gal(b1-4)GlcNAc(b1-2)[Neu5Ac(a2-3)Gal(b1-4)GlcNAc(b1-6)]Man(a1-6)]Man(b1-4)GlcNAc(b1-4)GlcNAc
Procedure, shortened: as §1

[21] = target: Neu5Ac(a2-3)Gal(b1-4)[Fuc(a1-3)]GlcNAc(b1-3)Gal(b1-4)[Fuc(a1-3)]GlcNAc(b1-3)Gal(b1-4)[Fuc(a1-3)]GlcNAc
Procedure, shortened: as §1

[22] = target: Neu5Ac(a2-3)GalNAc(b1-4)GlcNAc
Procedure, shortened: as §1

[23] = target: Neu5Ac(a2-6)Gal(b1-4)GlcNAc(b1-2)Man(a1-3)[Gal(b1-4)GlcNAc(b1-2)Man(a1-6)]Man(b1-4)GlcNAc(b1-4)GlcNAc
Procedure, shortened: as §1

[24] = target: Neu5Ac(a2-6)Gal(b1-4)GlcNAc(b1-2)Man(a1-3)[Man(a1-6)]Man(b1-4)GlcNAc(b1-4)GlcNAc
Procedure, shortened: as §1

B1: PVL (Psathyrella velutina), Q309D1_9AGAR (protein)
chain: MSVVVISQALPVPTRIPGVADLVGFGNGGVYIIRNSLLIQVVKVINNFGYDAGGWRVEKHVRLLADTTGDNQPDVVGFGENGVWISTNNGNNTFVDPPKMVLANFAYAAGGWRVEKHIRFMADLRKTGRADIVGFGDGGIYISRNNGGGQFAPAQLALNNFGYAQGWRLDRHLRFLADVTGDGLLDVVGFGENQVYIARNSGNGTFQPAQAVVNNFCIGAGGWTISAHPRVVADLTGDRKADILGFGVAGVYTSLNNGNGTFGAVNLVLKDFGVNSGWRVEKHVRCVSSLTNKKVGDIIGFGDAGVYVALNNGNGTFGPVKRVIDNFGYNQGWRVDKHPRFVVDLTGDGCADIVGFGENSVWACMNKGDGTFGPIMKLIDDMTVSKGWTLQKTVRYAANLYL
[1]
  glycan array binding signal (z-score): 4.07
[2]
  glycan array binding signal (z-score): 3.27
[3]
  glycan array binding signal (z-score): 4.46
[4]
  glycan array binding signal (z-score): 3.34
[5]
  glycan array binding signal (z-score): 4.03
[6]
  glycan array binding signal (z-score): 4.69
[7]
  glycan array binding signal (z-score): 4.58
[8]
  glycan array binding signal (z-score): 4.34
[9]
  glycan array binding signal (z-score): 5.13
[10]
  glycan array binding signal (z-score): 4.45
[11]
  glycan array binding signal (z-score): 4.27
[12]
  glycan array binding signal (z-score): 5.12
[13]
  glycan array binding signal (z-score): 2.71
[14]
  glycan array binding signal (z-score): 1.1
[15]
  glycan array binding signal (z-score): 0.53
[16]
  glycan array binding signal (z-score): 0.714
[17]
  glycan array binding signal (z-score): -0.363
[18]
  glycan array binding signal (z-score): -0.341
[19]
  glycan array binding signal (z-score): -0.35
[20]
  glycan array binding signal (z-score): -0.201
[21]
  glycan array binding signal (z-score): -0.297
[22]
  glycan array binding signal (z-score): -0.351
[23]
  glycan array binding signal (z-score): -0.362
[24]
  glycan array binding signal (z-score): -0.349
